Assay outcomes deposited in PubChem BioAssay by National Center for Advancing Translational Sciences (NCATS).
HTT ATP protect: cytoprotection in Huntington HTT-Q103 PC12 cell model; PC12 HTT-Q103 induced, cytoprotection, ATP luminescence, 40 h; Potency, µM (highest dose often 56.4 µM), usual class: activators; 230,000 compounds, 0.14% hits; active means well fitted curve in the direction sought with a large enough effect; inconclusive means small, poorly fitted or top-dose-only effect, or another doubt; inactive means no such curve, though single readings can be large; an effect the other way counts as inactive or inconclusive; further: nearly all actives have a fitted effect of over 45% in size
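Quantitative HTS on tebufenozide-induced (100 nM) PC12 cells expressing HTTQ103 exon 1–GFP; compounds tested as a concentration series; survival measured via cellular ATP.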
ALDH1A1 inh: ALDH1A1 (human) enzyme inhibition | P00352 | Purified ALDH1A1, NADH fluorescence, propionaldehyde substrate | Potency, µM (doses to about 75.3 µM), usual class: inhibitors | 220,000 compounds, 7.3% hits | AID 1030
JMJD2E inh: blocks human JMJD2E demethylase activity; AID 2147; JMJD2E catalytic domain, FDH-coupled NADH fluorescence (FDH is formaldehyde dehydrogenase); B2RXH2; 230,000 compounds, 1.6% hits; Potency, µM (highest dose often 57.1 µM), usual class: inhibitors; further: nearly all actives have a fitted effect of over 50% in size
HttQ103 aggreg: inhibitors of mutant huntingtin aggregate formation in PC12 cells | PC12 HttQ103-GFP aggregates, Acumen cytometry, 40 h | Potency, µM (titrated, usually from 46.1 µM), hits mostly inhibitors | 220,000 compounds, 1.1% hits | AID 1688; active means well fitted curve in the direction sought with a large enough effect; inconclusive means small, poorly fitted or top-dose-only effect, or another doubt; inactive means no such curve, though single readings can be large; an effect the other way counts as inactive or inconclusive; further: nearly all actives have a fitted effect of over 60% in size
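Using laser scanning cytometry, GFP-positive aggregates were counted after lysis of PC12 cells induced with 100 nM tebufenozide to express HTT exon 1 Q103–GFP. Compounds were tested in titration.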
HPGD inh: inhibitors of human 15-hydroxyprostaglandin dehydrogenase (HPGD); AID 894; Potency, µM, hits mostly inhibitors; 150,000 compounds, 4.3% hits; purified HPGD, NADH fluorescence kinetic, PGE2 substrate
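NADH formation kinetics: reaction with 30 uM PGE2 and 1 mM NAD+ (final), 20 nM enzyme, Tris-HCl pH 8 with Tween 20, after 15 min compound preincubation at room temperature. Fluorescence change, last versus first of five reads.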
CBFb RUNX1 block: blocks binding between human CBF-beta and RUNX1. Q01196+Q13951. AlphaScreen CBFb-His/RUNX1-biotin binding, biochemical. Potency, µM (doses to about 59.8 µM), usual class: inhibitors. 230,000 tested, under 10 active. AID 1477; active means well fitted curve in the direction sought with a large enough effect; inconclusive means small, poorly fitted or top-dose-only effect, or another doubt; inactive means no such curve, though single readings can be large; an effect the other way counts as inactive or inconclusive
Target sequence (Q01196 whole entry, looked up): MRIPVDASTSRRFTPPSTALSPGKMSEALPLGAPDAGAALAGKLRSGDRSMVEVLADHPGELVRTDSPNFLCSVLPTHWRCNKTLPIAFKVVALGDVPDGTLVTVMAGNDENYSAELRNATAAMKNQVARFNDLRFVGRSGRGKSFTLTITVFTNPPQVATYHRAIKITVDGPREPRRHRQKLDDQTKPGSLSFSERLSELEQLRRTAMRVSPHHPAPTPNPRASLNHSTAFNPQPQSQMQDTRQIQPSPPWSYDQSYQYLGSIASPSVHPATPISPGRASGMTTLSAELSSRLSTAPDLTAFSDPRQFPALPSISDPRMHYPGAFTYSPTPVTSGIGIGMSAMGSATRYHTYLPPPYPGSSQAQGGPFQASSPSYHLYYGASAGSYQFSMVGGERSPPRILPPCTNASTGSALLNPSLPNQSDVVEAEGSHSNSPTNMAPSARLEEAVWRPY
Target sequence (Q13951 whole entry, looked up): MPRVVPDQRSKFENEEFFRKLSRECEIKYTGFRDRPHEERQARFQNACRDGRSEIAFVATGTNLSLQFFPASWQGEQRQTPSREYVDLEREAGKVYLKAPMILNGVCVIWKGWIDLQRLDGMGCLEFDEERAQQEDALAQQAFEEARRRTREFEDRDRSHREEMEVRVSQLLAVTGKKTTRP
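Compounds were screened at multiple concentrations against a preformed CBF-beta(His)/RUNX1(biotin) complex (30 nM of each) for 15 min at room temperature, followed by 90 min with nickel and streptavidin beads and AlphaScreen reading.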
A number is an active result; i = inactive; ? = inconclusive; nt = not tested or not shown; [ ] = remark or other dose. An excerpt weighted towards active compounds, which were near 9.8% of everything screened. Unless noted, the call rests on the fitted dose curve; in most records, active means well fitted inhibition curve with a large enough effect (not every such curve was filed as active); inconclusive means small, poorly fitted or top-dose-only effect, or another doubt; inactive means no such curve, though single readings can be large or run the other way.

SMILES	HTT ATP protect	ALDH1A1 inh	JMJD2E inh	HttQ103 aggreg	HPGD inh	CBFb RUNX1 block
COc1cc(C)c(Cc2cnc(N)nc2N)cc1OC	?	nt	i	i	nt	i
COc1ccccc1C(=O)C1CCCN(C(=O)Nc2ccccc2F)C1 (centres undefined)	i[10 µM]	i	i	i[9.22 µM]	nt	i
O=C(C1Cc2ccccc2CN1S(=O)(=O)c1cccs1)N1CCCCC1 (centres undefined)	i	?	i	i	i	i
CC(=C/c1ccccc1)/C=N/n1c(-c2ccco2)n[nH]c1=S	i	?	i	i	5µM	i
Cn1nc(C(F)(F)F)c(-c2ccc(Br)cc2)c1NC(=O)CSCC(=O)O	i[10 µM]	nt	i	i[9.22 µM]	nt	i
CC(=O)Nc1ccc2nc3ccccc3nc2c1	i[10 µM]	nt	14µM	i[9.22 µM]	nt	i
COc1ccccc1CCNC(=O)C1CCCO1 (centres undefined)	i	i	i	i	18µM	i
COC(=O)c1c(CSc2ccc(C)c(C)c2)noc1C(=O)NCc1ccc(OC)cc1	i	?	i	i	7.1µM	i
Cc1cc(C(=O)NC2Cc3ccccc3C2)c(C)o1	i[10 µM]	i	i	i[9.22 µM]	nt	nt
C1CCN=C(NC23CC4CC(CC(C4)C2)C3)CC1	nt	i	i	i	i	i
CN(Cc1ccco1)c1ccnc(-c2ccoc2)n1	i	?	25.1µM	nt	i	nt
Cc1cccc(C)c1NC(=O)C1c2cccc[n+]2CC(=O)N1Cc1ccc2c(c1)OCO2 (centres undefined)	i	?	i	i	nt	i
C#CCOCCOCCOCCNc1nc(N2CCN(C(=O)[C@H](CCCCN)n3cc([C@@H](N)CC(C)C)nn3)CC2)nc(N2CCN(C(=O)[C@H](CCCCN)n3cc([C@@H](N)CC(C)C)nn3)CC2)n1	i[10 µM]	i	i	i[9.22 µM]	nt	i
C=CCN(CC=C)C(=S)NCCc1ccc(OC)c(OC)c1	i[10 µM]	i	i	i	i	i
CCC(=O)c1ccc(OCC(=O)c2ccc3c(c2)NC(=O)CO3)cc1	i[10 µM]	i	i	i[9.22 µM]	nt	i
CC(C)Cc1nnc(NC(=O)CSc2nc(O)c(Cc3ccccc3)c(=O)[nH]2)s1	nt	i	i	?	nt	i
CCOc1ccc2nc(NC(=O)CS(=O)(=O)c3ccc(C)cc3)sc2c1	i	25µM	i	i	i	i
O=C(CSc1ccccn1)Nc1nc2ccccc2s1	i[10 µM]	i	i	i	i	i
Cc1ccc(CNC(=O)CCNS(=O)(=O)c2ccc(C)cc2)cc1	i[10 µM]	14µM	i	i	i	i
CC(C)CCn1c(N)c(S(=O)(=O)c2cccs2)c2nc3ccccc3nc21	i[0.074 µM]	?	?	11.2µM	?	?
COc1ccc(C(=O)/C(C#N)=N/Nc2ccc([N+](=O)[O-])cc2)cc1	i	?	i	1.3µM	nt	i
CN(C)c1ccnc(-n2cccc2/C=N/O)c1C#N	i[10 µM]	i	i	i[9.22 µM]	nt	i
CC(NC(=O)C(=O)N/N=C\c1ccc([N+](=O)[O-])cc1)c1ccccc1 (centres undefined)	i[10 µM]	i	i	i[9.22 µM]	nt	i
O=C(O)c1nnn(-c2cc(C(F)(F)F)cc(C(F)(F)F)c2)c1-c1ccccc1	i[10 µM]	?	i	i[9.22 µM]	nt	i
CS(=O)(=O)N1CCN(c2ncnc3c2cnn3-c2ccccc2)CC1	i[10 µM]	?	i	i[9.22 µM]	nt	i
SMILES	HTT ATP protect	ALDH1A1 inh	JMJD2E inh	HttQ103 aggreg	HPGD inh	CBFb RUNX1 block
O=C(COC(=O)c1ccc([N+](=O)[O-])s1)NCc1ccc(F)cc1	i[10 µM]	7.1µM	i	i	i	i
CCOC(=O)C1C(C(=O)OC)=C(C2=CCCCC2)c2ccccc2N1S(=O)(=O)C(F)(F)F (centres undefined)	i	i	nt	nt	i	i
Cc1ccc(N=N/C(=C\O)C(=O)c2ccc(Cl)cc2)cc1	i[10 µM]	12.6µM	i	?	nt	?
CC1(CCl)N([O-])C2=C(CCCC2)[N+]1=O (centres undefined)	i[10 µM]	nt	?	i[9.22 µM]	nt	i
CCn1c(CSc2nc3ccccc3s2)nnc1SCC(=O)c1ccc(O)c(O)c1	i	i	14µM	?	?	i
COc1ccc(NC(=S)NC(=O)/C=C/c2ccco2)cc1	i	7.1µM	?	i	nt	i
O=c1cc(N=Nc2ccc(Cl)cc2)[nH]c(=O)[nH]1	i[10 µM]	nt	?	i[9.22 µM]	nt	i
Cc1ccccc1CCN(C(=O)CN1C(=O)c2ccccc2S1(=O)=O)C(C(=O)NCC1CCCO1)c1ccncc1 (centres undefined)	i[10 µM]	?	i	16µM	i	i
CCOC(=O)c1c(-c2ccc(C)o2)csc1NC(=O)CSc1nncs1	i	11µM	?	i[9.22 µM]	20µM	?
Cc1cccc(NC(=O)NC2CC(=O)N(c3ccc4c(c3)OCCO4)C2)n1 (centres undefined)	i	i	i	i	nt	i
Cc1ccc(NC(=O)CSC(N)=O)cc1Cl	i	3.5µM	i	i	i	i
COc1ccc(C2/C=C\CN(C(=O)NC34CC5CC(CC(C5)C3)C4)CC(=O)N2Cc2ccc(F)cc2)cc1 (centres undefined)	i[10 µM]	nt	i	i[9.22 µM]	nt	i
COc1ccc(S(=O)(=O)N2CCCC(C(=O)NCc3ccccn3)C2)cc1 (centres undefined)	i[0.074 µM]	i	i	i	i	i
O=S(=O)(NC1CCCCC1Oc1ccccc1)c1ccccc1 (centres undefined)	i[10 µM]	16µM	i	i	i	i
COC(=O)c1cccc(NC(=O)c2nn(C)c(=O)c3ccccc23)c1	i	?	i	i[9.22 µM]	i	i
CCOc1ccc(-c2[nH]nc3c2C(c2ccc(O)cc2)C(C#N)=C(N)O3)cc1 (centres undefined)	i	18µM	i	i	i	i
CCN1CCN(C(C)C(=O)Nc2c(C)n(C)n(-c3ccccc3)c2=O)CC1 (centres undefined)	i	22µM	?	i	i	i
CC(=O)C1=C(C)NC(=O)CC1c1ccc(Br)cc1 (centres undefined)	i	i	i	i	nt	i
COc1nc(C)nc2c1sc1nc3c(cc12)COC(C)(C)C3	i	?	?	i	?	i
COc1ccc(OCC(=O)c2c(O)c3ccccc3oc2=O)cc1	i	?	?	i	22µM	i
c1ccc(-c2cnc(CSc3ncnc4sccc34)o2)cc1	i[10 µM]	i	i	i	3.16µM	i
CC1=C[C@@H](O)CC(C)(C)[C@@H]1/C=C/C(C)=C/C=C/C(C)=C/C=C/C=C(C)/C=C/C=C(C)/C=C/C1=C(C)C[C@H](O)CC1(C)C	i	nt	nt	i	nt	nt
COc1ccc(NC(=O)/C(C#N)=C\c2ccc(N3CCOCC3)o2)cc1	i[10 µM]	?	?	i[9.22 µM]	nt	?
CCOC(=O)C1=C(C)NC(=S)NC1c1cc(C)sc1C (centres undefined)	nt	39.8µM	i	i	nt	i
CC/C=C\C/C=C\C/C=C\C/C=C\C/C=C\C/C=C\CCC(=O)NCCO	i	?	i	nt	i	i
SMILES	HTT ATP protect	ALDH1A1 inh	JMJD2E inh	HttQ103 aggreg	HPGD inh	CBFb RUNX1 block
COc1ccc(OC(C)C(=O)Nc2ccc([N+](=O)[O-])cc2)cc1 (centres undefined)	i	i	i	i	nt	i
CCOC(=O)c1c(NC(=O)c2noc(C)c2[N+](=O)[O-])sc(C(C)=O)c1C	i	25µM	i	i	nt	i
CN(C(=O)/C=C/c1cnc2ccccc2c1)C1CCCCC1	i	?	i	i	nt	i
CN(C)S(=O)(=O)c1ccc(S(=O)(=O)Nc2ccc3c(c2)oc2ccccc23)cc1	i[10 µM]	13µM	i	?	i	i
S=c1[nH]nc(-c2ccccc2Cl)n1CC1CCCO1 (centres undefined)	i	14µM	i	i	i	i
Cn1c(=O)c2c(nc(Br)n2CC(=O)C23CC4CC(CC(C4)C2)C3)n(C)c1=O	i[0.074 µM]	11.2µM	i	i	i	i
